Results from ChEMBL document CHEMBL2218924, “A broad activity screen in support of a chemogenomic map for kinase signalling research and drug discovery” (Biochem J, 2013).

Biological target: Serine/threonine-protein kinase SIK1 (Homo sapiens) (UniProt P57059)
Conditions: at 1 µM

Chain of Serine/threonine-protein kinase SIK1 (Homo sapiens) (P57059 whole entry): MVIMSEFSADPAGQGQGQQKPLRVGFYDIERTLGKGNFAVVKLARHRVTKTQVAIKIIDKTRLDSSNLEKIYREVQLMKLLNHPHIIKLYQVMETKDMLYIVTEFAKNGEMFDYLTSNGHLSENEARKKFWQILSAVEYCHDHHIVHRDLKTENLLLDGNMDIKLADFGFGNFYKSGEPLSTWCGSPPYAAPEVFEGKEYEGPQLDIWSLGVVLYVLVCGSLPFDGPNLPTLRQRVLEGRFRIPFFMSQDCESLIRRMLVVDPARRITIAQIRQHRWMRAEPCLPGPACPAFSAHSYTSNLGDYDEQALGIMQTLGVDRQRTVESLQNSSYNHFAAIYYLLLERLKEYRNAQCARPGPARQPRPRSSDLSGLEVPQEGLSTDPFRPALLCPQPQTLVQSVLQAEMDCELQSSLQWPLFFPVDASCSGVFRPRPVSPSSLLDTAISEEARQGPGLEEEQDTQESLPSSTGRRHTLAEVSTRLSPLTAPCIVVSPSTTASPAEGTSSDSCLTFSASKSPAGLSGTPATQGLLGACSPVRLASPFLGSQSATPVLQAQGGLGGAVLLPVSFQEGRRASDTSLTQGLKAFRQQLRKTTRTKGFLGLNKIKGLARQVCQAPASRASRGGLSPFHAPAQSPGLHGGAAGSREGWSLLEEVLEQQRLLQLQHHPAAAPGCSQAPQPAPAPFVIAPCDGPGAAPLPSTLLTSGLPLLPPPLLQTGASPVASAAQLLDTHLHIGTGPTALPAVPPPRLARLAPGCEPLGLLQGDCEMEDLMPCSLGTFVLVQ

SMILES | residual activity [%]
CCN(CC)CCNC(=O)c1c(C)[nH]c(/C=C2\C(=O)Nc3ccc(Cl)cc32)c1C | 31
O=C1NC(=O)C(c2cn(CCCn3ccnc3)c3ccccc23)=C1Nc1ccccc1 | 79
O=C(Nc1nc2ccccc2n1CCN1CCOCC1)c1cccc([N+](=O)[O-])c1 | 70
O=S(=O)(NCCNC/C=C/c1ccc(Br)cc1)c1cccc2cnccc12 | 137
c1ccc(-c2cnc(Nc3ccc(OCCN4CCCC4)cc3)s2)cc1 | 53
O=S(=O)(c1cccc2cnccc12)N1CCCNCC1 | 126
NC(=O)c1cccc(-c2cc(Nc3ccc(OC(F)(F)F)cc3)ncn2)c1 | 96
CC(C)N(CCC(=O)c1ccc2ccccc2c1)Cc1ccccc1 | 79
CCCCc1c(-c2ccc(O)cc2)[nH]c2nccnc12 | 69
N#Cc1c(NC(=O)c2cccc3ccccc23)sc2c1CCCC2 | 136
Oc1cccc(-c2nc(N3CCOCC3)c3oc4ncccc4c3n2)c1 | 91
COc1ccc(Cl)cc1NC(=O)Nc1cc(C)nc2ccccc12 | 93
Nc1n[nH]c2nc3ccccc3nc12 | 118
COc1cc2ncnc(Nc3cccc(Cl)c3)c2cc1OC | 84
O=C1NC(=O)C(c2c[nH]c3ccccc23)=C1c1c[nH]c2ccccc12 | 81
Cn1c2ccccc2c2c3c(c4c5ccccc5n(CCC#N)c4c21)CNC3=O | 9
N#C/C(=C\c1ccc(O)c(O)c1)C(=O)NCc1ccccc1 | 88
O=C1NC(=O)C(c2cn(CCCO)c3ncccc23)=C1c1cnccn1 | 129
O=C1Nc2ccccc2/C1=C\c1c(Cl)[nH]c2ccccc12 | 120
O=C(c1cc2cc(O)ccc2[nH]1)c1cc2cc(O)ccc2[nH]1 | 39
Nc1nccc(-c2c(-c3ccc(F)cc3)ncn2C2CCNCC2)n1 | 132
NCCNc1ncc(C(N)=O)c(Nc2cccc(C(F)(F)F)c2)n1 | 63
N#C/C(=C1/Nc2ccccc2S1)c1ccnc(NCCc2cccnc2)n1 | 146
CC(C)c1nn(-c2c(Cl)cccc2Cl)c2nc(Cc3ccc(OCCO)cc3)[nH]c(=O)c12 | 109
O=C1C(Cl)=C(N2C(=O)CCC2=O)C(=O)c2ccccc21 | 122
COc1ccc2c(c1)c(C1=C(c3c[nH]c4ccccc34)C(=O)NC1=O)cn2CCCN(C)C | 77
